In PubChem BioAssay AID1159580 (chemical genetic matrix, 2015):
Several values for one entry are separate records, joined by “and”; a condition that tells them apart may be missing. Equal entries are not always repeated. Among all 5,500 compounds or so, about 2,000 (36%) were called active. Another 18% or so got no clear call; they are omitted. Rule as the data show it: active = normalized growth mostly below about 0.91 (no sharp cut-off); inconclusive = no clear call, values can overlap the other calls; inactive = mostly above about 0.92. This is one part of the list.

Assay: chemical genetic growth profiling, strain panel (AID 1159580);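 also: tested at 20 µM; growth read once vehicle control cultures reached saturation at 30 °C; 1 = growth at the plate median or of vehicle wells; lower values mean less growth of the strain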
Conditions: S. cerevisiae deletion strains, growth OD

Measured: normalized growth

CC(CCc1ccccc1)NC(C)C(O)c1ccc(O)cc1 (stereo not given)
inactive: locus YAL021C, strain ccr4, active compounds read low 0.992 | locus YAL026C, strain drs2, active compounds read low 0.995 | locus YAL030W, strain snc1, active compounds read low 0.999 | locus YAL040C, strain CLN3, active compounds read low 1.01 | locus YBL061C, strain skt5, active compounds read low 0.997 | locus YBR009C, strain hhf1, active compounds read low 1 | locus YBR021W, strain FUR4, active compounds read low 0.997 | locus YBR023C, strain chs3, active compounds read low 1.01 | locus YBR171W, strain sec66, active compounds read low 1.01 | locus YBR229C, strain ROT2, active compounds read low 0.955 | locus YBR231C, strain swc5, active compounds read low 1 | locus YBR279W, strain paf1, active compounds read low 0.995 | locus YCL011C, strain gbp2, active compounds read low 1.01 | locus YCL016C, strain dcc1, active compounds read low 1.01 | locus YCL029C, strain bik1, active compounds read low 0.981 | locus YCL061C, strain MRC1 (second series), active compounds read low 1 | locus YCL061C, strain MRC1, active compounds read low 0.998 | locus YCL069W, strain vba3, active compounds read low 0.998 | locus YCR088W, strain abp1, active compounds read low 1.01 | locus YDL005C, strain med2, active compounds read low 0.999 | locus YDL035C, strain GPR1, active compounds read low 0.977 | locus YDL040C, strain nat1, active compounds read low 1 | locus YDL074C, strain BRE1, active compounds read low 0.953 | locus YDL101C, strain DUN1, active compounds read low 0.978 | locus YDL134C, strain PPH21, active compounds read low 1 | locus YDL185W, strain tfp1, active compounds read low 0.984 | locus YDL192W, strain arf1, active compounds read low 0.992 | locus YDR001C, strain nth1, active compounds read low 0.999 | locus YDR069C, strain doa4, active compounds read low 0.977 | locus YDR101C, strain arx1, active compounds read low 0.998 | locus YDR137W, strain rgp1, active compounds read low 0.989 | locus YDR150W, strain NUM1, active compounds read low 0.984 | locus YDR159W, strain sac3, active compounds read low 0.99 | locus YDR162C, strain NBP2, active compounds read low 0.991 | locus YDR195W, strain ref2 1 | locus YDR297W, strain sur2, active compounds read low 0.993 | locus YDR318W, strain mcm21, active compounds read low 1 | locus YDR334W, strain swr1, active compounds read low 1.01 | locus YDR335W, strain msn5, active compounds read low 0.995 | locus YDR363W, strain ESC2, active compounds read low 0.998 | locus YDR388W, active compounds read low 0.993 | locus YDR392W, strain spt3, active compounds read low 0.963 | locus YDR502C, strain sam2, active compounds read low 1 | locus YEL003W, strain gim4, active compounds read low 0.979 | locus YEL037C, strain rad23, active compounds read low 1 | locus YEL061C, strain CIN8 (second series), active compounds read low 1 | locus YEL061C, strain CIN8, active compounds read low 0.987 | locus YER002W, strain NOP16, active compounds read low 1 | locus YER015W, strain faa2, active compounds read low 0.998 | locus YER016W, strain bim1, active compounds read low 0.999 | locus YER110C, active compounds read low 0.962 | locus YER111C, strain swi4, active compounds read low 0.999 | locus YER155C, strain BEM2 (second series), active compounds read low 1 | locus YER155C, strain BEM2, active compounds read low 0.993 | locus YER167W, strain BCK2, active compounds read low 0.99 | locus YFR010W, strain ubp6, active compounds read low 1 | locus YGL078C, strain dbp3, active compounds read low 0.993 | locus YGL086W, strain mad1, active compounds read low 0.975 | locus YGL167C, strain pmr1, active compounds read low 1 | locus YGL173C, strain kem1, active compounds read low 1.01 | locus YGL227W, strain vid30, active compounds read low 1 | locus YGL240W, strain doc1, active compounds read low 0.993 | locus YGL248W, strain PDE1, active compounds read low 0.97 | locus YGL253W, strain hxk2, active compounds read low 0.997 | locus YGR078C, strain PAC10, active compounds read low 0.981 | locus YGR135W, strain pre9, active compounds read low 0.989 | locus YGR229C, strain SMI1, active compounds read low 0.989 | locus YGR252W, strain gcn5, active compounds read low 0.974 | locus YHR013C, strain ard1, active compounds read low 0.991 | locus YHR027C, strain rpn1, active compounds read low 1.02 | locus YHR030C, strain SLT2, active compounds read low 0.995 and 0.972 | locus YHR079C, strain IRE1 (second series), active compounds read low 1 | locus YHR079C, strain IRE1, active compounds read low 0.959 | locus YHR094C, strain hxt1, active compounds read low 1 | locus YHR129C, strain ARP1, active compounds read low 0.987 | locus YHR142W, strain chs7, active compounds read low 1.01 | locus YHR200W, strain rpn10, active compounds read low 0.997 | locus YIL066C, strain RNR3, active compounds read low 0.988 | locus YIL073C, strain SPO22, active compounds read low 0.979 | locus YIL125W, strain kgd1, active compounds read low 0.989 | locus YIR030C, strain dcg1, active compounds read low 0.983 | locus YJL092W, strain hpr5, active compounds read low 1.01 | locus YJL095W, strain BCK1 (second series), active compounds read low 1.02 | locus YJL095W, strain BCK1, active compounds read low 0.981 and 0.985 | locus YJL115W, strain asf1, active compounds read low 1.01 | locus YJL129C, strain trk1, active compounds read low 0.98 | locus YJL134W, strain LCB3, active compounds read low 0.993 | locus YJL154C, strain vps35, active compounds read low 0.996 | locus YJL164C, strain tpk1, active compounds read low 0.992 | locus YJL166W, strain qcr8, active compounds read low 1 | locus YJL168C, strain set2, active compounds read low 0.991 | locus YJL187C, strain SWE1 (second series), active compounds read low 0.982 | locus YJL187C, strain SWE1, active compounds read low 1 | locus YJR043C, strain POL32, active compounds read low 1 | locus YJR066W, strain TOR1, active compounds read low 0.925
